Assay results as given in PubChem BioAssay (EPA / NIEHS).
The source made the active and inactive calls. How the source made its calls: active means hit-call score of the fitted dose curve at least 0.9, where 1 is the maximum; inactive means score below 0.9.

Assay: BSK_SAg_SRB: Viability Assessment in the BioMAP Diversity Plus: SAg Assay (AID 2283096);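 further: cells read one day after compound addition; hits may be either gain or loss of signal compared with DMSO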
Conditions: primary human HUVEC with PBMC
Protocol: BSK_SAg is a cell-based, multiplexed-readout assay that uses umbilical vein endothelium and peripheral blood mononuclear cells, a human vascular primary cell co-culture, with measurements taken at 24 hours after chemical dosing in a 96-well plate.BSK_SAg_SRB is an assay component measured in the BSK_SAg assay. It measures protein content, a form of viability reporter, as detected with absorbance signals by Sulforhodamine staining technology.Data from the assay component BSK_SAg_SRB was analyzed into 1 assay endpoint. This assay endpoint, BSK_SAg_SRB, was analyzed with bidirectional fitting relative to DMSO as the negative control and baseline of activity. Using a type of viability reporter, gain or loss-of-signal activity can be used to understand changes in the signaling. Furthermore, this assay endpoint can be referred to as a primary readout, because this assay has produced multiple assay endpoints where this one serves a signaling function. To generalize the intended target to other relatable targets, this assay endpoint is annotated to the cell morphology intended target family, where the subfamily is cell conformation.
The levels of cell surface (or secreted, indicated by the prefix "s") biomarker endpoints were measured by ELISA. Overt cytotoxicity to cells in confluent adherent cultures (all systems other than the BT system) was assessed by measuring total protein levels using sulforhodamine B (SRB) staining in parallel cultures at the time of biomarker measurements, indicated as SRB endpoints. For proliferation assays for adherent cell types, individual cell types are cultured at sub-confluence and relative cell numbers quantified by SRB staining at time points optimized for each system (48 h: 3C and CASM3C systems; 72 h: BT and HDF3CGF systems; 96 h: SAg system). SRB was performed by staining cells with 0.1% SRB after fixation with 10% TCA and reading wells at 560 nm.Viability and proliferation of PBMC (T cells) was quantified by Alamar Blue reduction for the SAg and BT systems. For PBMC viability (referred to as PBMC Cytotoxicity within the assay endpoint names), cells were plated (75,000/well in a 96-well plate) and then chemical samples added for 1 h before addition of activators, SEB and TSST-1 (20 ng/mL final concentration each). Cells were incubated for 90 h. Then, Alamar Blue (20 uL/well) (Invitrogen, Cat DAL1100) was added for 6 h, and the plates were read with a fluorescence microplate reader at 546/580 nm (excitation/emission). For PBMC proliferation, cells were plated and activated as above but incubated for only 16 h prior to addition of Alamar Blue. Plates were read after 6 h.

| Structure (SMILES) | outcome | AC50 |
| --- | --- | --- |
| CCN(CC)CCO | inactive |  |
| Cc1cc(N=Nc2ccccc2C)ccc1N |  | 9.88 µM (active) |
| CN(C)[C@@H]1C(=O)C(C(N)=O)=C(O)[C@@]2(O)C(=O)C3=C(O)c4c(O)cccc4[C@@](C)(O)[C@H]3C[C@@H]12 | inactive |  |
| [Cl-].[Cl-].[Hg+2] | inactive |  |
| C=CCc1ccc2c(c1)OCO2 | inactive |  |
| CCC(C)c1ccc(O)cc1 (stereo not given) | inactive |  |
| CCCCCCCCn1sccc1=O |  | 20.8 µM (active) |
| CCN(CC)N=O | inactive |  |
| CC(C)(OOC(C)(C)c1ccccc1)c1ccccc1 |  | 32.7 µM (active) |
| COc1cc(C=O)cc2c1[C@H](COC(N)=O)[C@]1(OC(C)=O)ON2C[C@H]2[C@@H]1N2C(C)=O |  | 4.34 µM (active) |
| COP(=S)(OC)SCN1C(=O)c2ccccc2C1=O | inactive |  |
| Nc1ccc(Cc2ccc(N)cc2)cc1 | inactive |  |
| CC(C)(C)OOC(C)(C)CCC(C)(C)OOC(C)(C)C | inactive |  |
| COC(=O)Nc1nc2ccccc2[nH]1 |  | 9.84 µM (active) |
| CCCSC(=O)N(CCC)CCC | inactive |  |
| CC(C)N(Cc1ccccc1)C(=O)C(C)(C)C | inactive |  |
| CCCCOC(=O)c1ccccc1C(=O)OCc1ccccc1 |  | 10.8 µM (active) |
| COC(=O)c1ccccc1N | inactive |  |
| Oc1ccccc1Cl | inactive |  |
| Cc1ccc([N+](=O)[O-])cc1 | inactive |  |

| Structure (SMILES) | outcome | AC50 |
| --- | --- | --- |
| Nc1ccc(N=Nc2ccccc2)cc1 | inactive |  |
| c1ccc2c(c1)oc1ccccc12 | inactive |  |
| C[C@]12C=CC3=C4CCC(=O)C=C4CC[C@H]3[C@@H]1CC[C@@H]2O |  | 7.24 µM (active) |
| CO[C@@H]1[C@H](OC(=O)NC(=O)CCl)CC[C@]2(CO2)[C@H]1[C@@]1(C)O[C@@H]1CC=C(C)C | inactive |  |
| Clc1ccc(C(c2ccc(Cl)cc2)C(Cl)Cl)cc1 |  | 29.5 µM (active) |
| Nc1ccc(Oc2ccc(N)cc2)cc1 | inactive |  |
| Brc1ccc(Oc2ccccc2)cc1 | inactive |  |
| N#CC(Br)Br | inactive |  |
| O=[N+]([O-])c1ccc(Oc2ccc(Cl)cc2Cl)cc1 | inactive |  |
| C1=Cc2cccc3cccc1c23 | inactive |  |
| c1ccc(C2CO2)cc1 (stereo not given) | inactive |  |
| Clc1ccc(Cl)c(Cl)c1 | inactive |  |
| CC(C)COC(=O)c1ccccc1C(=O)OCC(C)C | inactive |  |
| Cc1ccc(N)c(N)c1 | inactive |  |
| CCOC(=O)[C@]1(c2ccccc2)Oc2ccccc2[C@@H]1N | inactive |  |
| O=C(Nc1ccccc1)c1ccccc1I | inactive |  |
| Clc1ccc(C(c2ccc(Cl)cc2)C(Cl)(Cl)Cl)cc1 |  | 21.6 µM (active) |
| [O-][Cl+]O | inactive |  |
| CN(C)c1ccccc1 | inactive |  |
| OCCCl | inactive |  |
